The values that follow come from PubChem BioAssay AID760 (NMMLSC, 2007).

In all, about 190,000 compounds went through this assay and about 360 (0.19%) were called active. Not shown: some 2% with an inconclusive outcome.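 Rule for the calls: active = GTP binding activity at least 20 points away from 100%, either lowered or raised; inconclusive = signal likely due to the compound's own green fluorescence; inactive = the rest.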 The list comes from a sample in which actives are over-represented; it also holds similar structures and randomly drawn compounds.

This test has as its target Ras-related protein Rab-2A (Canis lupus familiaris) (UniProt P61105). Nature of the test: modulators of GTP binding to Rab2A wildtype, primary screen, biochemical, dog, bead-based flow cytometry, multiplex (AID 760).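 Note: 0% = beads with excess unlabeled GTP and 100% = no-compound control corrected for plate trend.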 The note with it: GST-Rab2 wt beads, Bodipy-GTP binding, at 10 µM.
For the molecule `N=C1C(c2nc3ccccc3[nH]2)=C(O)CN1NC(=O)c1c[nH]c2ccccc12`, the GTP binding activity is 96% (inactive).

With `Cn1nnnc1SCC(=O)Nc1nc2ccccc2s1`, the GTP binding activity is 97% (inactive).

With `O=C1CCC(=O)N1c1ccc(NCCc2ccccc2F)c([N+](=O)[O-])c1`, the GTP binding activity is 101% (inactive).

`NC(=O)COC(=O)c1sc2cc(F)ccc2c1Cl`: the GTP binding activity is 94% (inactive).

As to `COc1ccc2oc(=O)c(C(=O)N3CCCC3)cc2c1`, the GTP binding activity was 98% (inactive).

On to `O=C(CCn1c(=O)[nH]c2ccccc2c1=O)NCCCN1CCN(c2cccc(Cl)c2)CC1`, for which the GTP binding activity was 101% (inactive).

For the molecule `S=C(NCc1ccc2c(c1)OCO2)NCc1ccco1`, the GTP binding activity is 101% (inactive).

Turning to `COc1ccc(C2CC(c3cccs3)Nc3nnnn32)cc1` (centres undefined), the GTP binding activity was 98% (inactive).

Turning to `CCN(CC(=O)NC(=O)NCc1ccccc1)Cc1nc2ccccc2c(=O)[nH]1`, the GTP binding activity was 101% (inactive).

With `COc1ccc(CN2CCC(c3nc4ccc(Cl)cc4[nH]3)CC2)cc1`, the GTP binding activity was 96% (inactive).

With `COc1ccc(/C=N/NC(=O)c2ccncc2)cc1CN1CCCc2ccccc21`, the GTP binding activity is 95% (inactive).

In the case of `CCOC(=O)c1oc2c(CN3CCN(CCO)CC3)c(O)c(CC)cc2c(=O)c1-c1nc2ccccc2s1`, the GTP binding activity is 99% (inactive).

As for `CSCC(=O)N1CCCC(C(=O)c2cc(F)ccc2F)C1` (centres undefined), the GTP binding activity was 97% (inactive).

As to `Cc1ccc(C(=O)CS(C)(=O)=O)cc1`, the GTP binding activity was 104% (inactive).

On to `CCO/C=C1\C(=O)N(c2ccc(OCC)cc2)C(=O)c2ccccc21`, for which the GTP binding activity is 93% (inactive).

Consider `Cc1ccc(N(C(=O)c2ccc(S(=O)(=O)N(C)C)cc2)C2C=CS(=O)(=O)C2)cc1` (centres undefined), for which the GTP binding activity was 99% (inactive).

Turning to `O=C(Nc1nnc(C2CC2)s1)C1=NN(C2CCS(=O)(=O)C2)C(=O)CC1` (centres undefined), the GTP binding activity is 96% (inactive).

With `Cc1cc(=O)oc2c1c(C)nn2-c1ccc(Cl)cc1`, the GTP binding activity was 100% (inactive).

As to `CCOC(=O)CN/C=C(\C#N)c1ccc(F)cc1`, the GTP binding activity is 102% (inactive).

In the case of `Cc1cccc(NC(=O)CSc2nc3[nH]ncc3c(=O)[nH]2)c1`, the GTP binding activity was 94% (inactive).

In the case of `CC1CC(C)CN(C(=O)CSc2ccsc2[N+](=O)[O-])C1` (centres undefined), the GTP binding activity was 102% (inactive).

`Cn1cc(-c2ccccc2)cc(C#N)c1=O`: the GTP binding activity is 98% (inactive).

On to `CS/C(=C\[N+](=O)[O-])Nc1ccc(C)cc1`, for which the GTP binding activity was 100% (inactive).

As to `CCN(C(=O)COC(=O)c1cc(S(=O)(=O)N2CCc3ccccc32)ccc1OC)C1CCS(=O)(=O)C1` (centres undefined), the GTP binding activity is 96% (inactive).

With `COc1ccc(NC(=S)NCCN2CCC(C)CC2)cc1`, the GTP binding activity is 100% (inactive).

For `COC(=O)c1ccc(NC(=S)NN2CCOCC2)cc1`, the GTP binding activity is 99% (inactive).

As to `CCOc1ccccc1Nc1ccc(C(=O)O)cc1[N+](=O)[O-]`, the GTP binding activity was 99% (inactive).

In the case of `CNC(=S)N1CCC(NC(=O)C(Cc2ccc(F)cc2)NC(C)=O)CC1` (centres undefined), the GTP binding activity was 99% (inactive).

Consider `CCN1CCN(C(=O)CCN2C(=O)c3ccccc3C2=O)CC1`, for which the GTP binding activity was 98% (inactive).

In the case of `O=c1c(-c2ccccc2)cnc2n1CCS2`, the GTP binding activity is 96% (inactive).

As to `CCNC(=O)COC(=O)/C=C/c1c(C)nn(Cc2cccc(OC)c2)c1Cl`, the GTP binding activity was 95% (inactive).

With `O=c1[nH]n2c(-c3ccccc3)nc(O)c2c2ccccc12`, the GTP binding activity is 95% (inactive).

Take `Cn1c(N)cc(-c2ccc(F)cc2)c(C#N)c1=O`: the GTP binding activity was 97% (inactive).

Regarding `CC(C)=CCN1CCN(Cc2ccc(Oc3ncccn3)cc2)CC1CCO` (centres undefined), the GTP binding activity is 100% (inactive).

With `Cc1ccccc1NCC(=O)N/N=C\c1ccc([N+](=O)[O-])s1`, the GTP binding activity is 98% (inactive).

On to `Cc1cc(CNCc2c(C(=O)N(C)Cc3ccccc3)nc3ccccn23)nn1C`, for which the GTP binding activity was 101% (inactive).

With `CCCC(=O)OCC(=O)Nc1cc(Cl)ccc1[N+](=O)[O-]`, the GTP binding activity is 92% (inactive).

Consider `CN(C)CC(C)(C)CNC(=O)c1cc(Br)cc(Br)c1O`, for which the GTP binding activity is 95% (inactive).

As to `O=C(OCC1O[C@@H](OC(=O)c2cc(O)c(O)c(O)c2)[C@@H](OC(=O)c2cc(O)c(O)c(O)c2)[C@@H](OC(=O)c2cc(O)c(O)c(O)c2)[C@@H]1OC(=O)c1cc(O)c(O)c(O)c1)c1cc(O)c(O)c(O)c1` (some centres undefined), the GTP binding activity is 79% (active).

Take `CCOc1ccc(C(C)=O)cc1CSc1nnc(-c2ccncc2)n1CCOC`: the GTP binding activity is 99% (inactive).

With `Cc1ccnc(NS(=O)(=O)c2ccc(NC(=O)c3ccc(S(=O)(=O)N(C)C)cc3)cc2)n1`, the GTP binding activity was 98% (inactive).

As for `N#C/C(C(=S)Nc1ccccc1)=C1/NN=C(N2CCOCC2)N1c1ccccc1`, the GTP binding activity was 90% (inactive).

In the case of `Cc1nn(CC(=O)Nc2ccc(C#N)cc2)c(C)c1[N+](=O)[O-]`, the GTP binding activity is 99% (inactive).

Turning to `COc1cc(OC)c(C(=O)N2CCCC2)cc1OC`, the GTP binding activity was 98% (inactive).

As to `O=C(Cc1ccccc1)N1CCN(S(=O)(=O)c2ccc([N+](=O)[O-])cc2)CC1`, the GTP binding activity was 98% (inactive).

For `Cc1nnsc1C(=O)Nc1cccc(Cl)c1C`, the GTP binding activity was 95% (inactive).

As for `N#C/C(=C\c1ccc(-c2cccc([N+](=O)[O-])c2)o1)C(=O)NCCN1CCOCC1`, the GTP binding activity was 92% (inactive).

On to `Cc1cc(C(=O)N/N=C/c2ccccc2[N+](=O)[O-])c(C)o1`, for which the GTP binding activity is 95% (inactive).

Turning to `COc1ccc(S(=O)(=O)N(C)C)cc1NC(=O)CSc1ncccn1`, the GTP binding activity was 97% (inactive).

Regarding `CCN(CC)S(=O)(=O)c1ccc(N2CCCC2)c(NS(=O)(=O)c2cccs2)c1`, the GTP binding activity is 94% (inactive).

For the molecule `CC(NC(=O)C(=O)N/N=C/c1ccc(Cl)cc1)c1ccccc1` (centres undefined), the GTP binding activity was 98% (inactive).

In the case of `O=C(NCC1CCCO1)C1CCN(C2CCN(C(=O)C3CCCCC3)CC2)CC1` (centres undefined), the GTP binding activity was 98% (inactive).

As for `COc1ccc(C/C(N)=N/OC(=O)c2ccco2)cc1OC`, the GTP binding activity was 101% (inactive).

As for `CN(C)c1nc(-c2cccnc2)nc(-c2ccc(Cl)cc2)c1C#N`, the GTP binding activity was 98% (inactive).

In the case of `C=CCN1C(=O)C(O)(CC(=O)c2ccccn2)c2ccccc21` (centres undefined), the GTP binding activity is 107% (inactive).

With `O=C(Nc1cccnc1)c1ccc(Cl)cc1[N+](=O)[O-]`, the GTP binding activity is 103% (inactive).

Consider `C=CCN(CC=C)S(=O)(=O)c1ccc(C(=O)Nc2nc3c(s2)CCc2ccccc2-3)cc1`, for which the GTP binding activity was 39% (active).

Regarding `O=C(Cn1nnc2ccccc2c1=O)NCc1ccc(Cl)cc1`, the GTP binding activity was 100% (inactive).

On to `COc1ccc(CC(=O)N[C@@H](CCSC)c2nc3ccccc3[nH]2)cc1`, for which the GTP binding activity is 99% (inactive).

On to `Cc1cc(NC(=O)CSc2nc3c(cc2C#N)CCCCC3)no1`, for which the GTP binding activity is 94% (inactive).

With `S=C(Nc1ccc(Br)cc1Cl)NC1CCN(Cc2ccccc2)CC1`, the GTP binding activity was 100% (inactive).

With `Cc1cc(OCC(=O)NC2CCN(C)CC2)ccc1[N+](=O)[O-]`, the GTP binding activity was 98% (inactive).

For `Clc1ccc(CN2CCN(/N=C/c3cccnc3)CC2)cc1`, the GTP binding activity was 101% (inactive).

`Cc1ccc(NC(=O)c2ccccn2)cc1S(=O)(=O)N1CCOCC1`: the GTP binding activity was 99% (inactive).

For the molecule `Cc1cccc(CN2CCN(Cc3cnn(-c4ccccc4F)c3)CC2CCO)n1` (centres undefined), the GTP binding activity was 99% (inactive).

For `COCCN(CCOC)S(=O)(=O)c1ccc(C(=O)Nc2nc3c(s2)CCc2ccccc2-3)cc1`, the GTP binding activity was 102% (inactive).

As to `NS(=O)(=O)c1ccc(NC(=O)COC(=O)c2ccco2)cc1`, the GTP binding activity was 97% (inactive).

Regarding `CC(Sc1nnnn1C1CCCCC1)C(=O)O` (centres undefined), the GTP binding activity is 101% (inactive).

As for `CSc1ncccc1C(=O)NC1CCCCCC1`, the GTP binding activity was 99% (inactive).

Consider `COC(=O)c1cc2n(n1)CCCNC2=O`, for which the GTP binding activity was 100% (inactive).

Regarding `COc1c(F)c(F)c(C(=O)O)c(Nc2ccccc2C)c1F`, the GTP binding activity is 97% (inactive).

Consider `O=C(NCc1ccccc1Cl)C1CCN(S(=O)(=O)N2CCOCC2)CC1`, for which the GTP binding activity was 104% (inactive).

For the molecule `CSc1ccc(CNCCN2CCOCC2)cc1`, the GTP binding activity was 96% (inactive).

On to `COc1ccc(OC)c(-n2c(=S)[nH]c3cc(C(=O)N4CCCCC4)ccc3c2=O)c1`, for which the GTP binding activity was 100% (inactive).

For the molecule `S=c1[nH]nc(Nc2ccccc2)s1`, the GTP binding activity was 92% (inactive).

Turning to `COc1ccc(CC(=O)NCc2nnc(SCC(=O)Nc3ncc(C)s3)n2C)cc1`, the GTP binding activity is 98% (inactive).

Consider `Cc1ccc(Nc2c(F)c(F)c(F)c(F)c2C(=O)O)c(C)c1`, for which the GTP binding activity was 131% [activator] (active).

As to `O=C1NC2(CCCCCC2)C(=O)N1CCS(=O)(=O)Oc1ccccc1`, the GTP binding activity is 96% (inactive).

For `COc1cccc(CNC(=O)Cc2csc(Nc3nc(=S)[nH]c4ccccc34)n2)c1`, the GTP binding activity is 93% (inactive).

As to `CSc1nsc(SC)c1NC(=O)OC1CCCCC1`, the GTP binding activity was 31% (active).

`CCN(CC)N=Nc1cccc(NC(C)=O)c1`: the GTP binding activity was 95% (inactive).

For the molecule `COc1ccc(NC(=O)c2cc3nc(-c4ccccc4)cc(C)n3n2)cc1OC`, the GTP binding activity is 84% (inactive).

With `Cc1cc(C)n(-c2nc(C(F)(F)F)nc3ccccc23)n1`, the GTP binding activity is 96% (inactive).

Take `COc1ccc(/C=N/NC(=O)C(C)N(c2ccc(OC)cc2)S(C)(=O)=O)cc1` (centres undefined): the GTP binding activity was 96% (inactive).

Turning to `O=C(COc1cccc2ccccc12)Nc1cc(S(=O)(=O)N2CCOCC2)ccc1N1CCOCC1`, the GTP binding activity was 98% (inactive).

`O=C(N/C(=C\c1ccc(F)cc1)C(=O)N1CCCCCC1)c1ccccc1`: the GTP binding activity was 98% (inactive).

Consider `C/C(=N\Nc1ncc(Cl)cc1Cl)c1cccs1`, for which the GTP binding activity was 98% (inactive).

As for `CCOC(=O)C1(Cc2ccccc2C(F)(F)F)CCN(C(=O)c2cc(C)n(C)n2)CC1`, the GTP binding activity was 98% (inactive).

As for `CCOC(=O)C1=C(CN2CCCCCC2)NC(=O)NC1c1cccc([N+](=O)[O-])c1` (centres undefined), the GTP binding activity is 97% (inactive).

For `COc1ccc(/C=N/Nc2ncnc3sc4c(c23)CCCC4)cc1O`, the GTP binding activity is 71% (active).

For `COc1ccc(S(=O)(=O)N2CCOCC2)cc1NC(=O)CSc1ncnc2ccccc12`, the GTP binding activity is 93% (inactive).

Consider `CC(=O)NC1C(OCc2ccccc2)OC(COC(C)=O)C(OC(C)=O)C1OC(C)=O` (centres undefined), for which the GTP binding activity is 100% (inactive).

With `Cc1ccnc2nc(C(=O)OCC(=O)N(CC(C)C)CC(C)C)nn12`, the GTP binding activity was 97% (inactive).

As to `CCCOCC(O)CC(CC)C(=O)NNC(=S)Nc1ccccc1` (centres undefined), the GTP binding activity is 100% (inactive).

Turning to `Cn1nc(-c2ccccc2)c(CO)c1Sc1ccccc1`, the GTP binding activity is 93% (inactive).

`Cc1ccc(CNC(=O)CCNS(=O)(=O)c2ccc(Br)s2)cc1`: the GTP binding activity is 99% (inactive).

Turning to `O=C1c2cccc3c([N+](=O)[O-])ccc(c23)C(=O)N1CC1CCCO1` (centres undefined), the GTP binding activity is 95% (inactive).

Regarding `Cc1ccc(CN2CCC(N3CCC(C(=O)NCC4CCCO4)CC3)CC2)o1` (centres undefined), the GTP binding activity was 97% (inactive).

On to `O=C(COC(=O)CNC(=O)c1ccccc1F)NCC(F)(F)F`, for which the GTP binding activity was 101% (inactive).
